# ADAM10 inh = inhibitors of human ADAM10. O14672. recombinant ADAM10, EDANS/DABCYL FRET peptide cleavage, 3 h. inhibition, % at 7 µM. 370,000 compounds, 0.62% hits. AID 720582;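 active = inhibition above a per-campaign cutoff equal to the mean of compounds falling between control-based bounds plus 3 SD, cut at about 20% in these data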
# proKLK7 act = proKLK7 (human) activation, primary screen; P49862; purified proKLK7, EDANS-DABCYL substrate fluorescence; 100% is mature enzyme control, 0% vehicle; activation, % at 7 µM; 370,000 compounds, 0.9% hits;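 active = activation above the mean of all tested compounds plus 3 SD, computed per campaign excluding outliers beyond control limits, cut at about 13% in these data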
# Target sequence (P49862 whole entry, looked up): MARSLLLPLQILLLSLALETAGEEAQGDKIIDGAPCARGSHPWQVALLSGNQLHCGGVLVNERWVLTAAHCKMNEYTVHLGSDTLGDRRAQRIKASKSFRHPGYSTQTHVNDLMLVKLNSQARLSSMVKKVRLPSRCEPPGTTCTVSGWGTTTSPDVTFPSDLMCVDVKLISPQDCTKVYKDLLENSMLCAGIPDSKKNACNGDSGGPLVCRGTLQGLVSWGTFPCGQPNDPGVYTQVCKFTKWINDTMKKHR
# HGIII-sPLA2 inh = Blocks human group III sPLA2 activity. Q9NZ20. QFRET BODIPY PC-A2 liposome hydrolysis, fluorescence. inhibition, % at 12.2 µM. 370,000 compounds, 0.56% hits. AID 743126;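 active = inhibition above mean plus 3 SD of compounds lying within the high and low control bounds, cut at about 19% in these data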
# ADAM17 inh = inhibits human ADAM17; inhibition, % at 6.95 µM; recombinant ADAM17, EDANS/DABCYL FRET peptide cleavage; AID 720648; P78536; 370,000 compounds, 0.83% hits;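 active = inhibition above the mean of compounds lying between control limits plus 3 SD, set per campaign, cut at about 8.5% in these data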
# NRP1-CendR mod = modulators of CendR peptide binding to human neuropilin-1; O14786; FAM-RPARPAR peptide binding to NRP-1, fluorescence polarization; inhibition, % at 25 µM; 360,000 compounds, 0.85% hits; AID 602438;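 active = inhibition or corrected inhibition above about 18%, plus a signal ratio from 0.5 to 1.5, limit read from the data, passing the limit was not always enough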
# ADAM10 counter = counter-screen for ADAM17 exosite inhibitors: inhibitors of human ADAM10; inhibition, % at 6.95 µM; recombinant ADAM10, EDANS/DABCYL FRET peptide cleavage, 3 h; 2,900 compounds, 47% hits; shares compounds with ADAM17 inh;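 active = mean inhibition over the triplicate runs exceeds the activity threshold set in the earlier primary screen, cut at about 20% in these data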
# ADAM17 confirm = confirmation of inhibitors of human ADAM17 | recombinant ADAM17, EDANS/DABCYL QFRET peptide cleavage | shares compounds with ADAM17 inh | AID 743257 | 2,900 compounds, 65% hits | inhibition, % at 6.95 µM;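 active = mean inhibition across replicates above the hit cutoff set in the primary screen, cut at about 8.5% in these data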
# Numbers stand for hits; – = inactive; · = no result given. This is a sample that favours compounds with a hit; in the whole collection about 3.4% have one here.
SMILES,ADAM10 inh,proKLK7 act,HGIII-sPLA2 inh,ADAM17 inh,NRP1-CendR mod,ADAM10 counter,ADAM17 confirm
Cc1ccc(OC(=O)c2ccc(S(=O)(=O)N(C)C)cc2)c(-n2nc3ccccc3n2)c1,–,–,–,9.1,–,32,17
CN1[C@H](Cc2ccccc2)COc2cc(N3CCSCC3)ccc2S1(=O)=O,–,–,–,–,·,·,·
COC(=O)C1=C(C)N(Cc2ccccc2C(F)(F)F)C(=NCc2cc(OC)c(OC)c(OC)c2)NC1c1cccc(F)c1 (centres undefined),–,–,–,–,·,·,·
COC(=O)[C@H](Cc1ccccc1)N[C@H](c1ccc(OC)cc1)[C@@H](O)Cc1ccccc1,–,–,–,–,·,·,·
COc1ccc(/C=C/C(=O)NCC(=O)N/N=C/c2cccnc2)cc1,–,–,–,–,–,·,·
Cc1ccc(CCNC(=O)CCCn2nc(C)c3c(C)n(-c4ccc(C)cc4)nc3c2=O)cc1,–,–,–,10.7,–,–,–
Cc1cc(C)c(OCC(=O)NCC2COc3ccccc3O2)c(C)c1 (centres undefined),–,–,–,14.6,–,–,–
O=C(NCc1ccco1)c1ccc(Br)c(S(=O)(=O)N2CCCCC2)c1,–,–,–,13,–,25,–
Cc1[nH]c2ccccc2c1/C=N/Nc1ccc([N+](=O)[O-])cc1,–,–,–,10,–,–,–
O=C(COC(=O)c1ccco1)Nc1ccc2c(c1)OCO2,–,–,–,9.6,–,–,–
Fc1cccc(CCN2C(=S)NC[C@@H]2CC2CCCCC2)c1,–,–,–,11,–,–,–
CCOc1c(OC(C)=O)ccc(/C=C/c2ccc3cccc(OC)c3n2)c1[N+](=O)[O-],–,–,–,9.0,–,24,16
OC(c1ccccc1)(c1ccccc1)C1CCN(CCCOc2ccc(-c3ccncc3)cc2)CC1,–,–,–,–,·,·,·
CC1=C(C(=O)OCCNC(=O)c2ccccc2O)C(c2ccccc2[N+](=O)[O-])C(C(=O)OCC2CCCO2)=C(C)N1 (centres undefined),–,–,–,13,–,–,–
Cc1ccccc1CN1CCCCC(NC(=O)c2ccccc2)C1=O (centres undefined),–,–,–,–,·,·,·
CC1CCN(Cc2c(O)ccc3c2O/C(=C\c2ccco2)C3=O)CC1,·,·,·,·,–,·,·
COc1ccccc1NS(=O)(=O)c1ccc(Cl)c(NC(=S)NC(=O)C2CCCC2)c1,–,–,–,9.9,–,38,17
C=C(C)[C@@H]1CC2=C(OC)C(CC=C(C)C)(CC=C(C)C)C(=O)C(C(=O)c3ccccc3)=C2O1,–,–,–,–,·,·,·
CN(CCO)C1CN(Cc2cn(Cc3ccccc3F)nn2)S(=O)(=O)C1 (centres undefined),–,–,–,–,·,·,·
Cc1ccc(-c2nnc(SCC(=O)Nc3ccc4c(c3)OCCO4)n2N)cc1,–,–,–,–,–,·,·
O=C(Cn1c(-c2ccccc2)noc1=O)Nc1ccc(N2CCCCCC2)cc1,–,–,–,11,–,24,17
Cc1cc(N/N=C/c2ccccc2Cl)nc(NCc2ccccc2)n1,–,–,–,11,–,–,–
N#CCOc1ccccc1CNC[C@H]1O[C@@H](n2cnc(C(N)=O)n2)[C@H](O)[C@@H]1O,–,–,–,9.7,–,–,–
COC1OC(COCc2ccccc2)C2OC(C)(C)OC2C1O (centres undefined),–,–,–,–,·,·,·
COc1cc(/C=C(\C#N)c2ccccn2)ccc1OCc1ccccc1,–,–,–,9.4,–,–,16
COc1ccc(C2NC(=S)N(c3ccccc3)C(C)=C2C(=O)Nc2ccccc2)cc1 (centres undefined),–,–,–,–,–,·,·
CN[C@H]1C[C@@H](c2ccccc2Br)N(C(C)=O)C[C@H]1CO,–,–,–,–,·,·,·
